Screening data: PubChem, The Scripps Research Institute Molecular Screening Center
Hits are enriched below; roughly 4.1% of the tested compounds scored in any of these assays.
hgDAF12 agonist = activates the H. glycines DAF-12 receptor ligand-binding domain; AID 687014; actives 1.8% (n = 370,000); HEK293 GAL4-hgDAF12 UAS-luciferase reporter, agonist luminescence; normalized to butyrate control; activation, % at 6.8 µM;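 active = activation above a cutoff set at the mean of all screened compounds plus 3 SD, cut at about 10% in these data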;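 also: 0% = DMSO wells and 100% = sodium butyrate wells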
hcDAF-12 act = activators of H. contortus DAF-12 nuclear receptor | HEK293 hcDAF-12 lit1-tk-luc reporter, luminescence; 0% DMSO, 100% Δ7-dafachronic acid | activation, % at 6.8 µM | actives 1.4% (n = 370,000) | AID 652067;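 active = activation above the mean of all tested compounds plus 3 SD, cut at about 5.5% in these data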;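 also: 100% = response to 3 µM Δ7-dafachronic acid high control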
DAX1 inh-1 = inhibitors of DAX1 repression of SF-1 activated StAR promoter | HEK293T StAR-luciferase reporter, SF-1/DAX-1 repression relief | inhibition, % at 6.8 µM | actives 1.1% (n = 370,000) | AID 652010;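 active = inhibition above the mean over all tested compounds plus 3 SD, cut at about 3.6% in these data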;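 also: 0% = DAX-1 cells with DMSO and 100% = cells lacking DAX-1 with DMSO; higher inhibition means more luminescence from relief of DAX-1 repression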
DAX1 inh-2 = NR0B1 (DAX1) inhibition; HEK293 Gal4-DAX1 luciferase reporter, luminescence; inhibition, % at 6.75 µM; AID 504766; actives 0.99% (n = 340,000);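 active = inhibition above the mean over all tested compounds plus 3 SD, cut at about 4.2% in these data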;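 also: 0% = DAX1-transfected cells with DMSO and 100% = empty-vector control cells with DMSO; inhibition shows as a rise in luminescence from relieved DAX1 repression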
Target sequence (P51843 207-470 limits assumed): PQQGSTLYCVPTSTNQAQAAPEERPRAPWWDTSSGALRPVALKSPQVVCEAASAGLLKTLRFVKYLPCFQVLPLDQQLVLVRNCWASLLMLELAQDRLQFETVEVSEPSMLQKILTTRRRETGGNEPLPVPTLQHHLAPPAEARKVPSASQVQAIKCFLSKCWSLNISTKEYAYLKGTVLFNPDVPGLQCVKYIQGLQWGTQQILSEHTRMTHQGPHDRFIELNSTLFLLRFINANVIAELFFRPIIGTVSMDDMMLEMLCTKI
ssDAF-12 act = S. stercoralis DAF-12 activation, primary screen; HEK293 ssDAF-12/GRIP1 lit1-tk-luc reporter, luminescence; % of 3 µM dafachronic acid response; activation, % at 6.8 µM; actives 1% (n = 370,000); AID 652126;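 active = activation above the mean over all tested compounds plus 3 SD, cut at about 0.9% in these data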;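 also: 0% = DMSO-only wells and 100% = 3 µM delta7-dafachronic acid wells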
Starred values were filed as active, the others as inactive; x = no result shown; ! = not confirmed by another sample.

SMILES | hgDAF12 agonist | hcDAF-12 act | DAX1 inh-1 | DAX1 inh-2 | ssDAF-12 act
c1ccc2c(c1)nc(-c1ccncc1)n2CCNc1nc(CN2CCCCC2)cs1 | 0 | 1 | 0 | 1 | -1
Cn1c(CNc2nc3ccccc3n2C)nc2ccccc21 | 11* | 3 | 2 | 0 | 0
CCCCNC(=O)C[C@H]1C[C@@]2(C(=O)OC)C(=C[C@H](C(C)C)O[C@@H]2C2CC2)N(Cc2cccc3ccccc23)C1=O | 0 | -3 | -1 | x | -1
COC(=O)c1ccccc1NC(=O)c1cc2ccccc2o1 | 4 | 3 | 0 | 1 | 0
O=C1CCC(C(=O)N2CCSCC2)CN1Cc1cccc(C(F)(F)F)c1 (configuration not stated) | 0 | -2 | -1 | 0 | -1
COc1cc2c(cc1NC(=O)C(C)N1CCN(S(=O)(=O)c3ccc(C)c(C)c3)CC1)oc1ccccc12 (configuration not stated) | 3 | 4 | 0 | 2 | 0
Cc1cccnc1NC(=O)c1ccc(NS(=O)(=O)c2ccc3[nH]c(=O)[nH]c3c2)cc1 | 2 | 4 | 0 | 1 | -1
Cc1c(N2C(=O)c3ccc(Br)cc3C2=O)c(=O)n(-c2ccccc2)n1C | -2 | -1 | 0 | 5.4* | -1
Nc1n[nH]c(CO)n1 | -1 | -1 | 0 | -1 | -1
Cc1cccc(C)c1NC(=O)C(c1ccncc1)n1c(=O)c(-c2ccco2)nc2ccccc21 (configuration not stated) | 5 | 5 | 2 | x | 2.1*
Cn1c(=O)n(CC(=O)O)c(=O)c2c1nc1n2CCS1 | -1 | -1 | 0 | 6.4*! | -1
CN(C)CCCSc1nc2ccccc2s1 | 4 | 4 | 0 | 1 | 2.0*
C=CCn1c(/N=C/c2ccc3c(c2)OCO3)nc2ccccc21 | 0 | 0 | 0 | 0 | 1.2*
C[C@@H]1CN([C@@H](C)CO)C(=O)CCCn2nncc2CO[C@@H]1CN(C)C(=O)Nc1ccnc(N2CCOCC2)c1 | 0 | 0 | 1 | 6.2* | -1
O=C(O)c1cc([N+](=O)[O-])ccc1Nc1ccccc1 | -3 | -3 | 0 | 4.3* | -1
CC(NC(=O)CSc1ncccc1C(=O)O)C1CC2CCC1C2 (configuration not stated) | 0 | -1 | 0 | 5.1* | -1
O=[N+]([O-])c1cc(Oc2cccnc2)cc([N+](=O)[O-])c1 | -4 | -3 | -1 | 4.4* | -2
COc1ccccc1C(=O)Nc1ccc(NC(=O)C2CCCCC2)nc1 | -1 | -4 | 0 | 0 | -1
Fc1ccc(N2CCN(C3=Nc4ccccc4Sc4ccccc43)CC2)cc1 | -7 | -2 | -1 | x | 1.3*
O=S1(=O)CCN2N=C(C3CC3)SC2=N1 | 0 | -1 | 0 | 6.2* | -2
COc1cccc(CN(C)C(=O)Cc2c[nH]c3ccccc23)c1 | 7 | 6.1* | 1 | 0 | 1
COc1ccccc1-c1cc(C(=O)N2CCN(c3ccc(F)cc3)CC2)no1 | 2 | -1 | 0 | 0 | -1
Cc1cccc(C(=O)OCC(=O)N2CCCC2=O)c1O | 3 | -1 | -1 | 1 | -1
CN1C(=O)Nc2cccc3cccc1c23 | -2 | 3 | 0 | 4.4* | 0
CN(NC1OC(=O)c2ccccc21)c1ccccc1[N+](=O)[O-] (configuration not stated) | -2 | 1 | 0 | 8.0* | -1
SMILES | hgDAF12 agonist | hcDAF-12 act | DAX1 inh-1 | DAX1 inh-2 | ssDAF-12 act
Cc1ccnc(Nc2nc(-c3ccc(F)cc3)cs2)c1 | 12* | 6.4* | 1 | 0 | -1
O=C(N/N=C/c1cccc(C(F)(F)F)c1)c1ccccc1O | 5 | 3 | 2 | 0 | -1
COc1ccc2nc(NC(C)=O)sc2c1 | 12* | 2 | 1 | 0 | 0
CC(C)CN(C)C(=O)CCc1nnc(Cc2cccc(C(F)(F)F)c2)o1 | 11* | 2 | 2 | 3 | -1
COc1ccc(CC(=O)Nc2ccc(-c3ccc4nnc(C)n4n3)cc2)cc1OC | -5 | -1 | 1 | 5.7* | 0
O=Cc1ccc(OCc2ccc3c(c2)OCO3)cc1 | 11* | 3 | 1 | 2 | 0
CN1CCN(C=Nc2nc3ccccc3nc2N2CCCC2)CC1 | -1 | -1 | 0 | 2 | -1
COCC(=O)n1nc(-c2ccccc2)nc1NCc1cccs1 | 8 | 0 | 2 | 5.2* | -1
COc1ccc(S(=O)(=O)Nc2c(C(=O)O)[nH]c3ccccc23)cc1 | 2 | 5 | 0 | 0 | 0
c1ccc(Cn2nc(-c3ccccc3)nc2-c2ccccc2)cc1 | 1 | 2 | 0 | 0 | 1
COc1ccc(/C=N/NC(=O)CSCC(=O)Nc2ccccc2)cc1 | -1 | 4 | 0 | 5.0* | 0
COCCNC(=O)c1ccc2ccccc2n1 | 2 | 2 | 1 | 1 | 0
O=C1C=CC2=C3c4cc(O)c(O)cc4CC3(O)COC2=C1O (configuration not stated) | -2 | 0 | 1 | 5.2* | -1
C[C@H]1COc2cc(F)ccc2S(=O)(=O)N1C | -1 | -2 | -1 | x | -2
Cc1cc(=O)[nH]c(SCc2cccc3cccnc23)n1 | 0 | -1 | -1 | 5.2* | -2
COc1cccc(OCc2cc(C(=O)NC3CCOCC3)no2)c1 | 7 | 3 | 3 | 1 | -1
O=C(Nc1cccnc1Cl)c1ccc(Cl)cc1 | 12* | 1 | 1 | 2 | 0
Cc1cccnc1NC(=S)NC(=O)/C=C/c1ccccc1 | 12* | 1 | 1 | 2 | -1
COC(=O)C1=C(C)N(Cc2ccc(C(F)(F)F)cc2)C(=NCc2ccc(OC)cc2)NC1c1ccccc1 (configuration not stated) | -1 | -1 | -2 | x | -1
COc1ccc(Nc2cc(C)nc3c(C)cccc23)cc1OC | -1 | 2 | 0 | 3 | -2
O=C1NC(c2ccccc2)c2c(-c3ccccc3)n[nH]c21 (configuration not stated) | -4 | -1 | 0 | x | -1
Cc1ccc(NC(=O)C[n+]2cc(-c3ccccc3)n3c2CCC3)cc1 | -1 | -1 | 0 | x | -1
COC(=O)[C@@]12CCCCC3=C1N(CCC3)C(=O)[C@H]2CC(=O)N1CCCC1 | 1 | -1 | 1 | x | -1
COc1ccccc1OCc1cc(C(=O)N(C)CCC2CCOCC2)no1 | 10 | 5 | 3.9* | 3 | 1
Cn1c(Cl)c(C(=O)Nc2ccccc2)c2ccccc21 | 3 | 6.5* | 0 | -1 | 0
CC(C)(C)c1ccc(/C=C/C(=O)N2CCCCC2)cc1 | 11* | 3 | 3.7* | 4 | 0
CC1CCc2nc(NC(=O)C3CCCO3)sc2C1 (configuration not stated) | 12* | 6.5* | 3.7* | 1 | 1
